Bioassay records (PubChem BioAssay)
CCHF vOTU inh = CCHFV vOTU protease inhibitors, primary screen, biochemical, Pep-AMC substrate, fluorescence; Crimean-Congo hemorrhagic fever virus L polyprotein viral ovarian tumor (vOTU) protease …; hit rate 0.55% among 370,000; inhibition, % at 11.5 µM; AID 651958, 2012; in the data active means inhibition above about 30%; further: 0% = vehicle wells with enzyme and 100% = no enzyme wells
SSB-PriA inh = inhibitors of Klebsiella pneumoniae PriA binding to SSB C-terminal tail, primary screen, biochemical, AlphaScreen. PriA–SSB C-terminal tail interaction (Klebsiella pneumoniae). AlphaScreen SSBct-PriA binding, biotinylated peptide. inhibition, % at 33 µM. hit rate 0.6% among 430,000; in the data active means inhibition mostly above about 37%, no sharp cut-off; inactive means mostly below about 20%;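 further: plate controls were negative control peptide for no effect and reference peptide for full effect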
RN4220 kill = growth inhibition of S. aureus RN4220, primary screen, OD600. 16 h. inhibition, % (no concentration beside the values). hit rate 0.33% among 330,000; in the data active means inhibition above about 85%;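 further: plate controls were untreated cells for no effect and reference antibiotic for full effect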
ugtP null kill = growth inhibition of ugtP-null S. aureus, primary screen, RN4220 ugtP deletion, OD600. 16 h. growth inhibition, % (concentration not given with the values). hit rate 0.54% among 330,000; in the data active means growth inhibition above about 68%;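 further: plate controls were untreated wells for no effect and antibiotic for full effect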
DUSP3 inh = VHR1 phosphatase inhibitors, primary screen, biochemical, absorbance, uHTS; Dual specificity protein phosphatase 3 (Homo sapiens), P51452; recombinant VHR phosphatase, pNPP absorbance; inhibition, % at 13.3 µM; hit rate 0.52% among 290,000; in the data active means inhibition above about 50%
Target sequence (P51452 whole entry, looked up): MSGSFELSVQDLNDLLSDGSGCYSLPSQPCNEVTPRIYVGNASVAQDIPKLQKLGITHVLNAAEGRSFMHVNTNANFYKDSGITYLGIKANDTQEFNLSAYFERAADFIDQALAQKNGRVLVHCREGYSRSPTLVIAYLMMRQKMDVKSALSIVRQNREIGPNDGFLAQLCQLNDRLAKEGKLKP
* = called active by the depositor; · = not tested or not shown. In the library only some 1.5% were active in any assay of this set; here they are far more common.

SMILES	CCHF vOTU inh	SSB-PriA inh	RN4220 kill	ugtP null kill	DUSP3 inh
COc1cc(C(=O)OC(C)C(=O)NC(=O)NC2CCCCC2)ccc1OC(F)F (centres undefined)	11.5	-1.5	52.2	90.9*	·
C=C(C)C(=O)Nc1cccc(C2=NOC3(C2)C[C@@H](C(N)=O)N(C(=O)c2ccc(OC)cc2)C3)c1 (some centres undefined)	·	47.8*	·	·	45.3
CCOc1ccc(-c2cc3c(SCC(=O)c4cccc(Cl)c4)nccn3n2)cc1	·	-17.0	·	·	·
CCCCOc1c(Br)cc(C=NO)cc1OCC	·	-0.7	0.4	100.1*	·
CN(C)CCCNC(=O)c1ccc(-c2nc(-c3ccc(Cl)cc3)cs2)cc1	-4.8	-18.6	31.7	84.2*	17.9
COc1ccccc1NC(=S)NCc1ccc2c(c1)cc(C)n2C	9.4	87.8*	3.5	4.1	10.3
Oc1ccc(-c2cccc(-c3ccc(O)cc3)n2)cc1	2.1	-7.3	98.1*	99.1*	13.9
Cc1cccc(NC(=O)CCNC(=O)c2ccco2)c1	-0.7	-1.2	-0.6	11.9	50.8*
CCOc1cccc(C=NN2C(=O)CSC2=S)c1O	·	71.0*	2.3	4.8	·
O=C(CSc1ccc(Cl)cc1)Nc1nnc(-c2ccccn2)o1	·	35.0*	·	·	·
COc1ccc(NC(=O)CSc2n[nH]c(-c3ccccn3)n2)cc1	-1.8	67.3*	0.2	-3.3	-13.7
CC1=C(C(=O)O)N2C(=O)[C@@H](NC(=O)[C@H](N)c3ccccc3)[C@H]2SC1	·	·	·	·	30.1
O=C(Nc1ccccc1)C1=C(c2ccccc2)S(=O)(=O)CCS1(=O)=O	6.0	-14.5	89.8*	100.1*	2.0
O=C(NCc1ccccc1)NC1(C(=O)Nc2ccc3c(c2)OCCO3)CCCCC1	0.5	-18.7	6.9	-3.3	9.5
CN1CCN(c2nc3ccccc3nc2NS(=O)(=O)c2ccc(Br)cc2)CC1	-2.7	3.0	-2.1	-8.9	·
O=[N+]([O-])c1cc(O)cc2cccnc12	·	32.0	·	·	·
COc1ccc(/C=C/c2cc(-c3ccc(C)cc3)o[n+]2C)cc1	-0.7	-0.5	96.0*	99.7*	42.0
O=C(NCCc1c[nH]c2ccccc12)c1csc(Nc2ccccc2)n1	·	28.0*	·	·	·
Cn1cc(S(=O)(=O)N2CCN(c3ccccc3F)CC2)c(=O)n(C)c1=O	0.2	-17.6	-13.1	0.1	53.3*
COc1ccc(OCC(=O)NC2CCCCCCC2)cc1	1.8	3.5	5.7	-0.5	56.2*
COc1ccc(CCC(=O)N2CCN(c3nc4c(C(F)(F)F)cccc4s3)CC2)cc1	·	-16.0	·	·	·
Cc1cccc(S(=O)(=O)Nc2ccc(C(=O)N3CCC(n4ccnn4)CC3)cc2)c1	·	-10.0	·	·	·
Cc1cccc(C2(c3cccc(C)c3)OC(=O)c3ccccc32)c1	4.3	-5.5	-10.6	82.2*	18.9
Oc1cc(-c2ccncc2)cc2cccnc12	17.6	55.4*	100.5*	95.1*	·
CN(C)c1ccc(-c2cc(O)c3ncccc3c2)cc1	9.3	42.8	·	·	·
SMILES	CCHF vOTU inh	SSB-PriA inh	RN4220 kill	ugtP null kill	DUSP3 inh
Cc1ccccc1CSc1nccn1-c1ccccc1	1.6	49.5*	5.2	4.7	12.3
Nc1c(Cl)ncnc1NN=Cc1ccc2ccccc2n1	·	54.4*	-15.2	-21.7	·
CCOC(=O)Nc1c(C(=O)Nc2ccc(CC)cc2)oc2ccccc12	·	-17.0	·	·	·
O=C(c1ccc(Nc2nc(-c3ccccc3)c3cc(Cl)ccc3n2)cc1)N1CCN(c2ccccc2Cl)CC1	·	-15.0	·	·	·
CCCCOc1ccc(C(=O)NCc2ccnc(N(C)C)n2)cc1	·	0.0	·	·	·
CCCN1CCCc2cc(CCNC(=O)C(=O)NC3CC3)ccc21	·	37.0	·	·	·
N#Cc1cccc(C(=O)NCC2CCCN2c2ccccc2)c1 (centres undefined)	·	18.0	·	·	·
Cc1cc(NC(=O)/C=C/c2ccccc2Cl)on1	·	2.0	·	·	·
O=C(CNc1ccc2ccccc2c1)NN=C/C=C/c1cccc([N+](=O)[O-])c1	·	-8.8	·	·	·
O=C(CSc1nccn2nc(-c3ccccc3)cc12)Nc1ccccc1Cl	·	-12.0	·	·	·
Cc1ccc(N(C)S(=O)(=O)c2c(-c3ccccc3)csc2C(N)=O)cc1	·	-14.0	·	·	·
CCCCNS(=O)(=O)c1ccc2nc(SCC(N)=O)[nH]c2c1	13.0	-16.9	3.4	3.2	21.1
Cc1ccc(S(=O)(=O)N2CCN(S(=O)(=O)N3CCCC3)CC2)cc1C	·	2.0	·	·	·
CCCN1CCCc2cc(CCNC(=O)COc3ccc(F)cc3)ccc21	·	78.0*	·	·	·
COC(=O)c1ccc2c(=O)n3nc(Nc4ccc(C(C)C)cc4)sc3nc2c1	·	-17.0	·	·	·
COc1cccc(-n2ccnc2SCC(=O)Nc2cc(OC)ccc2OC)c1	4.4	46.3*	4.7	-0.2	3.6
CCCN1CCCc2cc(CCNC(=O)COc3ccc(C)cc3)ccc21	·	64.3	·	·	·
COc1ccc(CNC(=O)c2cc3cccc(OC)c3oc2=N)cc1	3.6	5.0	1.8	-2.5	53.5*
O=C1OC(c2ccccc2)(c2ccccc2)c2ccccc21	6.4	-2.5	10.2	33.4	·
CCCC(=O)NCCc1ccc2c(c1)CCCN2CCC	·	28.0	·	·	·
Cc1nc(-c2cccc(NC(=O)c3coc(NC(=O)c4cccs4)n3)c2)cs1	·	8.0	·	·	·
COc1cccc(-c2sc3ccc(OC)cc3c2-c2ccc(OC)cc2F)c1	0.8	-1.3	-0.6	90.0*	·
COc1ccc(-c2nn(-c3ccccc3)cc2C(=O)O)cc1	1.5	-1.9	0.2	-3.7	-20.3
CC/C(=C\c1ccc(N(C)C)cc1)c1ccncc1	-3.4	49.0*	3.0	10.8	·
Cc1ccc(N2CCC(CNC(=O)c3ccc4nsnc4c3)CC2)nn1	·	8.0	·	·	·
SMILES	CCHF vOTU inh	SSB-PriA inh	RN4220 kill	ugtP null kill	DUSP3 inh
CCOC(=O)c1c(C)[nH]c(C(=O)OCC(=O)N(C)CC(=O)Nc2ccccc2Cl)c1C	13.6	-4.0	·	·	·
COc1cc(NC(=O)N2CCC(c3nnc(-c4ccco4)s3)CC2)cc(OC)c1OC	·	-9.0	·	·	·
O=c1[nH]c(-c2ccccn2)nc2sc(-c3ccccc3)cc12	-17.0	-12.9	99.6*	99.8*	6.0
O=C(O)c1cc(N/N=C/c2ccc(N3CCOCC3)s2)ccc1Cl	31.2*	·	·	·	-3.6
COc1ccc(-c2nc(CS(=O)CC(=O)NCCCN3CCOCC3)c(C)o2)cc1OC (centres undefined)	0.3	1.3	0.4	1.9	56.7*
Cc1ccc(C)c(NC(=S)N(CCc2nc3cc(C)c(C)cc3[nH]2)Cc2cccnc2)c1	-1.7	1.6	1.3	10.8	52.7*
O=C(c1ccco1)N1CCSC1c1ccc(C(F)(F)F)cc1 (centres undefined)	·	-14.0	·	·	·
COC1CCN(C2CCN(C(=O)CCc3c(C)noc3C)CC2)CC1	·	-18.0	·	·	·
